Source: article PMC11062922 (Nature Chemical Biology, 2023)
Like-named read-outs stand apart in the source and are kept apart here.

How the values were obtained:
[1] = test system: LATS1; details: read-out: apparent Kd, n = 1
[2] = test system: MAP2K2; details: read-out: apparent Kd, n = 1
[3] = compound concentrations:100 nM and 1000 nM (sheet 'Lestaurtinib' of Supplementary Table 1),run:Lestaurtinib_02624_R1,Plate:MR020
[4] = compound concentrations:100 nM and 1000 nM (sheet 'Lestaurtinib' of Supplementary Table 1),run:Lestaurtinib_02624_R2,Plate:MR020
[5] = compound concentrations:100 nM and 1000 nM (sheet 'Lestaurtinib' of Supplementary Table 1),run:Lestaurtinib_02624_R3,Plate:MR020
[6] = compound concentrations:100 nM and 1000 nM (sheet 'Lestaurtinib' of Supplementary Table 1),run:Lestaurtinib_02724_R1,Plate:MR021
[7] = compound concentrations:100 nM and 1000 nM (sheet 'Lestaurtinib' of Supplementary Table 1),run:Lestaurtinib_02752_R1,Plate:MR025
[8] = compound concentrations:100 nM and 1000 nM (sheet 'Lestaurtinib' of Supplementary Table 1),run:Lestaurtinib_02752_R2,Plate:MR025

Substance: Lestaurtinib
- potency estimated from few doses [1, 3]: 25.8 nM
- potency estimated from few doses [1, 4]: 40.9 nM
- potency estimated from few doses [1, 5]: 38.9 nM
- potency estimated from few doses [1, 6]: 13.4 nM
- potency estimated from few doses ([1]; compound concentrations:100 nM and 1000 nM (sheet 'Lestaurtinib' of Supplementary Table 1),run:Lestaurtinib_02724_R3,Plate:MR021): 13.2 nM
- potency estimated from few doses ([1]; compound concentrations:100 nM and 1000 nM (sheet 'Lestaurtinib' of Supplementary Table 1),run:Lestaurtinib_02741_R2,Plate:MR023): 27 nM
- potency estimated from few doses ([1]; compound concentrations:100 nM and 1000 nM (sheet 'Lestaurtinib' of Supplementary Table 1),run:Lestaurtinib_02748_R1,Plate:MR024): 36.2 nM
- potency estimated from few doses ([1]; compound concentrations:100 nM and 1000 nM (sheet 'Lestaurtinib' of Supplementary Table 1),run:Lestaurtinib_02748_R3,Plate:MR024): 56.4 nM
- potency estimated from few doses [1, 7]: 27.3 nM
- potency estimated from few doses [1, 8]: 32.9 nM
- potency estimated from few doses ([1]; compound concentrations:100 nM and 1000 nM (sheet 'Lestaurtinib' of Supplementary Table 1),run:Lestaurtinib_02752_R3,Plate:MR025): 52.3 nM
- potency estimated from few doses ([1]; compound concentrations:100 nM and 1000 nM (sheet 'Lestaurtinib' of Supplementary Table 1),run:Lestaurtinib_02765_R1,Plate:MR026): 40.4 nM
- potency estimated from few doses ([1]; compound concentrations:100 nM and 1000 nM (sheet 'Lestaurtinib' of Supplementary Table 1),run:Lestaurtinib_02765_R2,Plate:MR026): 48.6 nM
- potency estimated from few doses ([1]; compound concentrations:100 nM and 1000 nM (sheet 'Lestaurtinib' of Supplementary Table 1),run:Lestaurtinib_02765_R3,Plate:MR026): 66.7 nM
- potency estimated from few doses ([1]; compound concentrations:100 nM and 1000 nM (sheet 'Lestaurtinib' of Supplementary Table 1),run:Lestaurtinib_02768_R1,Plate:MR028): 31.7 nM
- potency estimated from few doses ([1]; compound concentrations:100 nM and 1000 nM (sheet 'Lestaurtinib' of Supplementary Table 1),run:Lestaurtinib_02795_R1,Plate:MR022): 15.1 nM
- potency estimated from few doses ([1]; compound concentrations:100 nM and 1000 nM (sheet 'Lestaurtinib' of Supplementary Table 1),run:Lestaurtinib_02795_R3,Plate:MR022): 46.9 nM
- potency estimated from few doses ([1]; compound concentrations:100 nM and 1000 nM (sheet 'Lestaurtinib' of Supplementary Table 1),run:Lestaurtinib_02802_R1,Plate:MR029): 38.6 nM
- potency estimated from few doses ([1]; compound concentrations:100 nM and 1000 nM (sheet 'Lestaurtinib' of Supplementary Table 1),run:Lestaurtinib_02802_R2,Plate:MR029): 26 nM
- potency estimated from few doses ([1]; compound concentrations:100 nM and 1000 nM (sheet 'Lestaurtinib' of Supplementary Table 1),run:Lestaurtinib_02896_R1,Plate:MR030): 15.1 nM
- potency estimated from few doses ([1]; compound concentrations:100 nM and 1000 nM (sheet 'Lestaurtinib' of Supplementary Table 1),run:Lestaurtinib_02896_R2,Plate:MR030): 27.9 nM
- potency estimated from few doses ([1]; compound concentrations:100 nM and 1000 nM (sheet 'Lestaurtinib' of Supplementary Table 1),run:Lestaurtinib_03172_R1,Plate:MR031): 40.9 nM
- potency estimated from few doses ([1]; compound concentrations:100 nM and 1000 nM (sheet 'Lestaurtinib' of Supplementary Table 1),run:Lestaurtinib_03172_R2,Plate:MR031): 32.7 nM
- potency estimated from few doses ([1]; compound concentrations:100 nM and 1000 nM (sheet 'Lestaurtinib' of Supplementary Table 1),run:Lestaurtinib_03172_R3,Plate:MR031): 30.1 nM
- potency estimated from few doses ([1]; compound concentrations:100 nM and 1000 nM (sheet 'Lestaurtinib' of Supplementary Table 1),run:Lestaurtinib_03252_R1,Plate:MR032): 41.1 nM
- potency estimated from few doses ([1]; compound concentrations:100 nM and 1000 nM (sheet 'Lestaurtinib' of Supplementary Table 1),run:Lestaurtinib_03260_R2,Plate:MR033): 66 nM
- potency estimated from few doses ([1]; compound concentrations:100 nM and 1000 nM (sheet 'Lestaurtinib' of Supplementary Table 1),run:Lestaurtinib_03260_R3,Plate:MR033): 57.8 nM
- potency estimated from few doses ([2]; compound concentrations:100 nM and 1000 nM (sheet 'Lestaurtinib' of Supplementary Table 1),run:Lestaurtinib_02339_R1,Plate:MR001): 1930 nM
- potency estimated from few doses ([2]; compound concentrations:100 nM and 1000 nM (sheet 'Lestaurtinib' of Supplementary Table 1),run:Lestaurtinib_02339_R2,Plate:MR001): 822 nM
- potency estimated from few doses ([2]; compound concentrations:100 nM and 1000 nM (sheet 'Lestaurtinib' of Supplementary Table 1),run:Lestaurtinib_02339_R3,Plate:MR001): 836 nM
- potency estimated from few doses ([2]; compound concentrations:100 nM and 1000 nM (sheet 'Lestaurtinib' of Supplementary Table 1),run:Lestaurtinib_02364_R1,Plate:MR002): 1210 nM
- potency estimated from few doses ([2]; compound concentrations:100 nM and 1000 nM (sheet 'Lestaurtinib' of Supplementary Table 1),run:Lestaurtinib_02364_R2,Plate:MR002): 1670 nM
- potency estimated from few doses ([2]; compound concentrations:100 nM and 1000 nM (sheet 'Lestaurtinib' of Supplementary Table 1),run:Lestaurtinib_02367_R1,Plate:MR003): 557 nM
- potency estimated from few doses ([2]; compound concentrations:100 nM and 1000 nM (sheet 'Lestaurtinib' of Supplementary Table 1),run:Lestaurtinib_02367_R2,Plate:MR003): 665 nM
- potency estimated from few doses ([2]; compound concentrations:100 nM and 1000 nM (sheet 'Lestaurtinib' of Supplementary Table 1),run:Lestaurtinib_02367_R3,Plate:MR003): 2220 nM
- potency estimated from few doses ([2]; compound concentrations:100 nM and 1000 nM (sheet 'Lestaurtinib' of Supplementary Table 1),run:Lestaurtinib_02407_R1,Plate:MR005): 96.3 nM
- potency estimated from few doses ([2]; compound concentrations:100 nM and 1000 nM (sheet 'Lestaurtinib' of Supplementary Table 1),run:Lestaurtinib_02407_R2,Plate:MR005): 143 nM
- potency estimated from few doses ([2]; compound concentrations:100 nM and 1000 nM (sheet 'Lestaurtinib' of Supplementary Table 1),run:Lestaurtinib_02407_R3,Plate:MR005): 794 nM
- potency estimated from few doses ([2]; compound concentrations:100 nM and 1000 nM (sheet 'Lestaurtinib' of Supplementary Table 1),run:Lestaurtinib_02422_R3,Plate:MR006): 1800 nM
- potency estimated from few doses ([2]; compound concentrations:100 nM and 1000 nM (sheet 'Lestaurtinib' of Supplementary Table 1),run:Lestaurtinib_02437_R1,Plate:MR007): 159 nM
- potency estimated from few doses ([2]; compound concentrations:100 nM and 1000 nM (sheet 'Lestaurtinib' of Supplementary Table 1),run:Lestaurtinib_02437_R2,Plate:MR007): 1370 nM
- potency estimated from few doses ([2]; compound concentrations:100 nM and 1000 nM (sheet 'Lestaurtinib' of Supplementary Table 1),run:Lestaurtinib_02437_R3,Plate:MR007): 98.9 nM
- potency estimated from few doses ([2]; compound concentrations:100 nM and 1000 nM (sheet 'Lestaurtinib' of Supplementary Table 1),run:Lestaurtinib_02438_R1,Plate:MR008): 1800 nM
- potency estimated from few doses ([2]; compound concentrations:100 nM and 1000 nM (sheet 'Lestaurtinib' of Supplementary Table 1),run:Lestaurtinib_02438_R2,Plate:MR008): 876 nM
- potency estimated from few doses ([2]; compound concentrations:100 nM and 1000 nM (sheet 'Lestaurtinib' of Supplementary Table 1),run:Lestaurtinib_02438_R3,Plate:MR008): 745 nM
- potency estimated from few doses ([2]; compound concentrations:100 nM and 1000 nM (sheet 'Lestaurtinib' of Supplementary Table 1),run:Lestaurtinib_02443_R2,Plate:MR009): 782 nM
- potency estimated from few doses ([2]; compound concentrations:100 nM and 1000 nM (sheet 'Lestaurtinib' of Supplementary Table 1),run:Lestaurtinib_02443_R3,Plate:MR009): 924 nM
- potency estimated from few doses ([2]; compound concentrations:100 nM and 1000 nM (sheet 'Lestaurtinib' of Supplementary Table 1),run:Lestaurtinib_02473_R1,Plate:MR010): 838 nM
- potency estimated from few doses ([2]; compound concentrations:100 nM and 1000 nM (sheet 'Lestaurtinib' of Supplementary Table 1),run:Lestaurtinib_02482_R1,Plate:MR011): 1400 nM
- potency estimated from few doses ([2]; compound concentrations:100 nM and 1000 nM (sheet 'Lestaurtinib' of Supplementary Table 1),run:Lestaurtinib_02482_R2,Plate:MR011): 1360 nM
- potency estimated from few doses ([2]; compound concentrations:100 nM and 1000 nM (sheet 'Lestaurtinib' of Supplementary Table 1),run:Lestaurtinib_02482_R3,Plate:MR011): 1300 nM
- potency estimated from few doses ([2]; compound concentrations:100 nM and 1000 nM (sheet 'Lestaurtinib' of Supplementary Table 1),run:Lestaurtinib_02487_R3,Plate:MR012): 1300 nM
- potency estimated from few doses ([2]; compound concentrations:100 nM and 1000 nM (sheet 'Lestaurtinib' of Supplementary Table 1),run:Lestaurtinib_02496_R3,Plate:MR013): 1430 nM
- potency estimated from few doses ([2]; compound concentrations:100 nM and 1000 nM (sheet 'Lestaurtinib' of Supplementary Table 1),run:Lestaurtinib_02566_R2,Plate:MR014): 1240 nM
- potency estimated from few doses ([2]; compound concentrations:100 nM and 1000 nM (sheet 'Lestaurtinib' of Supplementary Table 1),run:Lestaurtinib_02566_R3,Plate:MR014): 835 nM
- potency estimated from few doses ([2]; compound concentrations:100 nM and 1000 nM (sheet 'Lestaurtinib' of Supplementary Table 1),run:Lestaurtinib_02572_R1,Plate:MR015): 1370 nM
- potency estimated from few doses ([2]; compound concentrations:100 nM and 1000 nM (sheet 'Lestaurtinib' of Supplementary Table 1),run:Lestaurtinib_02577_R1,Plate:MR016): 1370 nM
- potency estimated from few doses ([2]; compound concentrations:100 nM and 1000 nM (sheet 'Lestaurtinib' of Supplementary Table 1),run:Lestaurtinib_02577_R2,Plate:MR016): 883 nM
- potency estimated from few doses ([2]; compound concentrations:100 nM and 1000 nM (sheet 'Lestaurtinib' of Supplementary Table 1),run:Lestaurtinib_02577_R3,Plate:MR016): 852 nM
- potency estimated from few doses ([2]; compound concentrations:100 nM and 1000 nM (sheet 'Lestaurtinib' of Supplementary Table 1),run:Lestaurtinib_02584_R3,Plate:MR017): 1580 nM
- potency estimated from few doses ([2]; compound concentrations:100 nM and 1000 nM (sheet 'Lestaurtinib' of Supplementary Table 1),run:Lestaurtinib_02601_R1,Plate:MR018): 728 nM
- potency estimated from few doses ([2]; compound concentrations:100 nM and 1000 nM (sheet 'Lestaurtinib' of Supplementary Table 1),run:Lestaurtinib_02606_R1,Plate:MR019): 691 nM
- potency estimated from few doses ([2]; compound concentrations:100 nM and 1000 nM (sheet 'Lestaurtinib' of Supplementary Table 1),run:Lestaurtinib_02606_R3,Plate:MR019): 1150 nM
- potency estimated from few doses [2, 3]: 976 nM
- potency estimated from few doses [2, 4]: 1760 nM
- potency estimated from few doses [2, 5]: 1490 nM
- potency estimated from few doses [2, 6]: 1320 nM
- potency estimated from few doses ([2]; compound concentrations:100 nM and 1000 nM (sheet 'Lestaurtinib' of Supplementary Table 1),run:Lestaurtinib_02724_R2,Plate:MR021): 1510 nM
- potency estimated from few doses ([2]; compound concentrations:100 nM and 1000 nM (sheet 'Lestaurtinib' of Supplementary Table 1),run:Lestaurtinib_02741_R3,Plate:MR023): 875 nM
- potency estimated from few doses ([2]; compound concentrations:100 nM and 1000 nM (sheet 'Lestaurtinib' of Supplementary Table 1),run:Lestaurtinib_02748_R2,Plate:MR024): 1490 nM
- potency estimated from few doses [2, 7]: 842 nM
- potency estimated from few doses [2, 8]: 925 nM
